# From PubChem BioAssay (NCATS)
# Results filed as inconclusive are left out. Entries that show only a call come without a potency. Calls of active or inactive are those of the source. Calls follow the shape of the dose curve; as a rule, active = well fitted cell-killing curve with a large enough effect; inconclusive = small, poorly fitted or top-dose-only effect; inactive = no such curve, though single readings can be large or run the other way.
# Assay: qHTS of pediatric cancer cell lines to identify multiple opportunities for drug repurposing: Primary screen for SK-N-SH cells (AID 1347098); also: nearly all actives have a fitted effect of over 65% in size
# Conditions: SK-N-SH viability, CellTiter-Glo luminescence, 48 h; series mostly up to 57 µM
# Excerpt: Drug repurposing or repositioning has been offered as a strategy for drug development in oncology programs. This approach has special potential for childhood cancers and other rare or orphan diseases, where the expected return on new drug development has been a disincentive to pharmaceuticals.
# In this project we exploit the poly-pharmacology of drugs to discover new indications via phenotypic screening of a panel of 19 well-characterized cell lines derived from solid tumors seen in children and adolescents. The goal is to identify approved drugs with previously unrecognized anticancer properties that has the potential to reveal new mechanisms and biological processes involved in carcinogenesis or drug resistance. We employed a titration-based paradigm (quantitative high-throughput screening or qHTS), where all compounds were tested at multiple concentrations for their effect on cell viability. Concentration-response curves (CRCs) were derived directly from the primary screen, and both potency and efficacy values were used to identify compounds with robust bioactivity profiles. We screened the NIH Chemical Genomics Center (NCGC) Pharmaceutical Collection (NPC) and Mechanism Interrogation Plate (MIPE) small molecule collections of approved and investigational compounds against these cell lines; and measured metabolically active cells after 48 hours of compound treatment as a proxy for cell viability.
# Assay Submitter: Nathalia J. Martinez, National Center for Advancing Translational Sciences, National Institutes of Health, Rockville, MD, USA; email: natalia.martinez@nih.gov
# [1] Shen, M et al. Quantitative high-throughput phenotypic screening of pediatric cancer cell lines identifies multiple opportunities for drug repurposing. Oncotarget 2017 Dec 19;9(4):4758-4772. PMID 29435139.
# The cells were obtained from University of North Carolina (UNC), Pediatric Preclinical Testing Program (PPT), and Coriell Institute (CI).
# qHTS cell viability assay:
# Cells were assayed in growth media at a density of 500-1,000 cells/well. Five microliters of cells were dispensed into 1,536-well, white, solid-bottom, TC-treated plates (Greiner Bio One) using a multidrop dispenser and incubated at 37 degrees C, 5% CO2, under a humidified atmosphere for 5 hours. Twenty-three nanoliters of compounds and controls (neutral control DMSO or positive control bortezomib at final concentration of 2.3 µM) were subsequently transferred by Kalypsys pintool. For primary screens, the MIPE collection was tested at 11-point dilutions (final concentrations range from 0.78 nM to 46 µM) and the NPC collection at 8-point dilutions (final concentrations range from 0.59 nM to 46 µM). Compounds tested in follow-up screens were assayed at 11-point dilutions. Cells were incubated for 48 hours, followed by addition of 3 µL of CellTiter-Glo (Promega). After a 15 min incubation at room temperature, samples were analyzed for luminescence intensity using a ViewLux High-throughput CCD imager equipped with clear filters.
# Potency is read from the fitted curve at half-maximal effect.
row,Compound,Potency
1,Nc1ccc(C(=O)OCC(O)CO)cc1 (stereo not given),inactive
2,C[C@]12CCC(=O)C=C1CC[C@@H]1[C@@H]2[C@@H](O)C[C@@]2(C)[C@H]1CC[C@]2(O)C(=O)COC(=O)CCC(=O)O,inactive
3,CCOC(=O)c1ccc(NC(=O)CN2CCCCC2)cc1,inactive
4,CSc1ccc(/C=C2/C(C)=C(CC(=O)O)c3cc(F)ccc32)cc1,inactive
5,CCOC(=O)C1=C(C)NC(C)=C(C(=O)OCC)C1c1ccccc1/C=C/C(=O)OC(C)(C)C,27.3 µM (active)
6,O=[N+]([O-])c1cncn1CCN1CCOCC1,inactive
7,O=C(c1ccccc1)c1ccccc1,inactive
8,CC(C(O)c1ccccc1)N(C)CCOC(c1ccccc1)c1ccccc1 (stereo not given),30.7 µM (active)
9,CCCCCC(=O)O[C@]1(C(C)=O)CC[C@H]2[C@@H]3CCC4=CC(=O)CC[C@]4(C)[C@H]3CC[C@@]21C,24.4 µM (active)
10,Cn1cc(S(C)=O)c(=O)c2ccc(F)cc21 (stereo not given),inactive
11,O=[N+]([O-])c1nccn1CO[C@@H](CO)[C@H](O)CO,inactive
12,CN(C)[C@@H]1C(=O)C(C(N)=O)=C(O)[C@@]2(O)C(=O)C3=C(O)c4c(O)cccc4C[C@H]3C[C@@H]12,inactive
13,O=C(O)[C@H](O)[C@@H](O)[C@H](O[C@@H]1O[C@H](CO)[C@H](O)[C@H](O)[C@H]1O)[C@H](O)CO,inactive
14,Brc1ccccc1-c1ccccc1,inactive
15,CCOC(=O)C(=O)CCc1ccccc1,inactive
16,C[N+]1(C)CCC(OC(=O)C(O)(c2ccccc2)C2CCCC2)C1 (stereo not given),inactive
17,CC(C)Cc1ccc(C(C)C(=O)OCc2ccccn2)cc1 (stereo not given),inactive
18,Nc1c[n+](N2CCOCC2)no1,inactive
19,CCCC(=O)Nc1ccc(O)c(C(C)=O)c1,inactive
20,CC(C)C[C@@H]1[C@H](c2ccccc2)OC(=O)N1CCCN1CCCCCC1,inactive

row,Compound,Potency
1,C=C(C)C(=O)OCC(O)CO (stereo not given),inactive
2,CN1C(=O)c2ccccc2C1=O,inactive
3,CCCCCC[C@@H](CCC)C(=O)O,inactive
4,CC(C)=CCC/C(C)=C/CC/C(C)=C/CCC(=O)OC/C=C(\C)CCC=C(C)C,inactive
5,C=CCOc1cc(Cl)ccc1C(=O)NCCN(CC)CC,inactive
6,COc1cc(C(=O)NC2CCCNC2)cc(OC)c1OC (stereo not given),inactive
7,CNC(=O)c1cnn(-c2nc(N)c3ncn([C@@H]4O[C@H](CO)[C@@H](O)[C@H]4O)c3n2)c1,inactive
8,O=C(Nc1ccc(S(=O)(=O)N2CCOCC2)cc1)c1cc(Cl)ccc1NS(=O)(=O)c1ccc(Cl)s1,inactive
9,Cc1cccc(N(C)C(=S)Oc2ccc3c(c2)C2CCC3C2)c1 (stereo not given),inactive
10,Cc1ccc2ccc(Cl)cc2n1,inactive
11,CC(C)(C)C(=O)OCOC(=O)C1N2C(=O)CC2S(=O)(=O)C1(C)C (stereo not given),inactive
12,O=C(COCCOCCOCC(=O)Nc1c(I)cc(I)c(C(=O)O)c1I)Nc1c(I)cc(I)c(C(=O)O)c1I,inactive
13,O=C(O)c1ccccc1S,inactive
14,C=CCNc1nc(NCC=C)nc(N2CCN(C(c3ccc(F)cc3)c3ccc(F)cc3)CC2)n1,inactive
15,Cc1ccc2c(Cl)cc(Cl)c(O)c2n1,inactive
16,CCO[C@H](Cc1ccc(OCCc2ccc(OS(C)(=O)=O)cc2)cc1)C(=O)O,inactive
17,CC(=O)OC/C=C(C)/C=C/C=C(C)/C=C/C1=C(C)CCCC1(C)C,inactive
18,CN=C(N)NC(=O)Nc1c(C)cccc1C,inactive
19,CN1CC(=O)N2[C@H](c3ccc4c(c3)OCO4)c3[nH]c4ccccc4c3C[C@@H]2C1=O,inactive
20,CCN(CC)CC(=O)Nc1c(C)cccc1C(=O)OC,inactive
